PubChem BioAssay AID1159580 (chemical genetic matrix, 2015)
The campaign covered roughly 5,500 compounds. About 2,000 (36%) were called active. Another 18% or so got no clear call; they are omitted. Rule as the data show it: active = normalized growth mostly below about 0.91 (no sharp cut-off); inconclusive = no clear call, values can overlap the other calls; inactive = mostly above about 0.92. This is one part of the list.

Assay: chemical genetic growth profiling, strain panel (AID 1159580);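 also: tested at 20 µM; growth read once vehicle control cultures reached saturation at 30 °C; 1 = growth at the plate median or of vehicle wells; lower values mean less growth of the strain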
Conditions: S. cerevisiae deletion strains, growth OD

Measured: normalized growth

COP(=O)(OC)C(O)C(Cl)(Cl)Cl (stereo not drawn)
inactive: locus YHR030C, strain SLT2, stronger effect = lower value 0.998 | locus YHR079C, strain IRE1, stronger effect = lower value 1.03 | locus YJL095W, strain BCK1, stronger effect = lower value 1.01 | locus YJR066W, strain TOR1, stronger effect = lower value 0.938 | locus YLR113W, strain HOG1, stronger effect = lower value 1 | locus YNL183C, strain NPR1, stronger effect = lower value 0.962 | locus YOR231W, strain MKK1, stronger effect = lower value 1.03 | locus YPL256C, strain CLN2, stronger effect = lower value 0.988
